This is an account of results in PubChem BioAssay.

The subject of assay [1] is TRPC4 beta (transient receptor potential cation channel C4), mouse. The assay can be described thus: activators of mouse TRPC4 channel, confirmation, cell-based, Fluo4 calcium, HEK293 TRPC4beta/mu-opioid, duplicates, 10 µM (AID 2426;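 active = fluorescence ratio normalized to control raised more than 50% in primary screen plus both repeat runs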). The settings on record: Fluo4 calcium fluorescence, at 10 µM; hits give high values.
Assay [2] concerns transient receptor potential cation channel C4 beta (TRPC4), mouse. The experiment in a line: activators of mouse TRPC4 channel, confirmation, cell-based, second round, Fluo4, HEK293 TRPC4beta/mu-opioid, 1 µM (AID 2461;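 active = primary screen active and over 50% activation in each of two duplicate runs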). The settings on record: Fluo4 calcium fluorescence, at 1 µM; hits give high values.
For assay [3], the system named is TRPC4 (transient receptor potential cation channel C4 beta), mouse. The experiment in a line: positive allosteric modulators of mouse TRPC4, confirmation, cell-based, second round, Fluo-4, HEK293 TRPC4beta/mu-opioid, 1 µM (AID 2554). The settings on record: DAMGO EC20, Fluo-4 calcium flux, at 1 µM; hits give high values. A general note: Calcium assays in cells follow changes in intracellular calcium, usually with a dye or a luminescent sensor.

The subject of assay [4] is TRPC4 beta (transient receptor potential cation channel C4), mouse. The assay can be described thus: positive allosteric modulators of mouse TRPC4, confirmation, cell-based, Fluo-4, HEK293 TRPC4beta/mu-opioid (AID 2555;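 active = primary screen hit whose calcium fluorescence ratio, in both repeats, exceeds the weak agonist control mean by 3 SD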). The settings on record: DAMGO EC20, Fluo-4 calcium flux, at 10 µM; hits give high values.
Assay [5] deals with Short transient receptor potential channel 4 (Mus musculus) (UniProt Q9QUQ5). The assay can be described thus: inhibitors of mouse TRPC4 channel, confirmation, cell-based, Fluo4, HEK293 TRPC4beta/mu-opioid (AID 2636;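 active = calcium signal cut by more than 3 SD below the full-agonist control yet still positive, in both repeats and the earlier primary screen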). The settings on record: DAMGO, Fluo4 calcium flux, at 10 µM; hits give high values.
Assay [6] shares this target. The assay can be described thus: inhibitors of mouse TRPC4 channel, confirmation, cell-based, second round, Fluo4, HEK293 TRPC4beta/mu-opioid, 1 µM (AID 2637;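 active = calcium signal ratio cut to more than 3 SD under the fully stimulated control mean yet still positive, in both repeats and the primary screen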;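 as to inhibition: percent of integrated ratio relative to wells lacking test compound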). The settings on record: Fluo4 calcium flux, DAMGO, at 1 µM; hits give high values.
Assay [7] shares this target. The experiment in a line: mouse TRPC4 channel activators, dose response, cell-based, HEK293 TRPC4/mu-opioid, Fluo-4 calcium (AID 434937;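 active = primary screen activator hit with a dose response curve and TRPC4 channel activation at any tested dose; inactive = no activation, no dose response, or not a primary hit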).
Assay [8] has the same target. The assay can be described thus: TRPC4 positive allosteric modulators, dose response, cell-based, HEK293 TRPC4/mu-opioid, Fluo-4 calcium, EC20 DAMGO (AID 434941;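 active = earlier screen potentiator hit that boosts the TRPC4 ion channel at some dose, with a dose response; inactive = no potentiation, no dose response, or not a prior hit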;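 also: calcium entry triggered by an EC20 dose of DAMGO at the co-expressed mu-opioid receptor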).
In assay [9] the target is Short transient receptor potential channel 6 (Mus musculus) (UniProt Q61143). The assay can be described thus: inhibition of mouse TRPC6 channel, confirmation, selectivity assay for TRPC4 inhibitor project, cell-based, HEK293, membrane potential dye, duplicate (AID 434948;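 active = active in primary screen and both duplicates, each dropping signal beyond three positive-control SD with fluorescence still positive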). The settings on record: HEK293 TRPC6, membrane potential dye fluorescence, at 10 µM, stimulated with maximal-effect acetylcholine; hits give high values.

Assay [10] has the same target. The experiment in a line: activation of mouse TRPC6 channel, confirmation, selectivity assay for TRPC4 activator project, cell-based, HEK293, membrane potential dye, duplicate (AID 434950;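 active = membrane potential signal rise above negative control mean plus 3 SD in both duplicates, also active in the earlier TRPC4 screen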). The settings on record: HEK293 TRPC6, membrane potential fluorescence, at 10 µM; hits give high values.
Assay [11] shares this target. The experiment in a line: TRPC6 potentiation by TRPC4 potentiator hits, confirmation, selectivity assay for TRPC4 potentiator project, HEK293 cells, membrane potential dye, duplicate (AID 434952;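 active = compound raising the membrane signal above positive-control mean plus 3 SD in both repeats, and a primary screen hit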). The settings on record: HEK293 TRPC6, membrane potential dye fluorescence, at 10 µM, maximal acetylcholine added after compound; hits give high values.
Assay [12] addresses Short transient receptor potential channel 4 (Mus musculus) (UniProt Q9QUQ5). The assay can be described thus: calcium flux activators in TRPC4/5HT1a cells, counter-screen for TRPC4 activator project, cell-based, second counter screen, HEK293 TRPC4/5HT1a, Fluo-4 (AID 434977;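 active = calcium signal rise above buffer-control mean plus 5 SD in both duplicates, and also a hit in the primary screen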). The settings on record: Fluo-4 calcium flux, at 10 µM; hits give high values.
The nature of assay [13]: calcium flux inhibitors in TRPC4/5HT1a cells, confirmation, counter-screen for TRPC4 inhibitor project, cell-based, second counter screen, HEK293 TRPC4/5HT1a, Fluo-4 (AID 434978;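 active = primary screen active whose calcium signal fell more than 3 SD beyond the full-serotonin control mean in both duplicate plates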;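 as to outcome: serotonin given first at submaximal then at maximal dose after compound preincubation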). The settings on record: Fluo-4 calcium flux, at 10 µM, serotonin added to trigger calcium flux; hits give high values.
In assay [14] the test system is TRPC4 (mouse), co-expressed with 5HT1a in HEK293. The experiment in a line: calcium flux potentiators in TRPC4/5HT1a cells, confirmation, counter-screen for TRPC4 potentiator project, cell-based, second counter screen, HEK293 TRPC4/5HT1a, Fluo-4 (AID 434979;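 active = signal rise over 3 SD above mean of control wells given weak agonist, in both repeats and first screen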). The settings on record: Fluo-4 calcium flux, at 10 µM, serotonin added at its EC20 dose; hits give high values.

A short description of assay [15]: calcium flux activation in mu-opioid HEK293 cells, confirmation, counter-screen for TRPC4 activator project, cell-based, HEK293 mu-opioid receptor line (AID 449723;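 active = hit in primary screen, with calcium signal over 5 SD above buffer well mean in both duplicates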;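 also: counter screen cells carry the mu-opioid receptor alone and lack TRPC4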). The settings on record: Fluo-4 calcium fluorescence, at 10 µM; hits give high values.
Assay [16] can be described thus: calcium flux enhancement in mu-opioid HEK293 cells, confirmation, counter-screen for TRPC4 allosteric potentiator project, cell-based, HEK293 mu-opioid receptor line (AID 449724;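 active = calcium signal rise more than 3 SD above the low-dose agonist control mean, in both duplicate plates and the primary screen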;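 also: HEK293 cells carrying mu-opioid receptor only with no TRPC4 channel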). The settings on record: Fluo-4 calcium flux, at 10 µM, compound added before EC20 DAMGO stimulus; hits give high values.

For some of these results: Results with a measured potency or affinity are listed apart. The source made the active and inactive calls.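 The calls were made as follows, unless noted: active = primary screen hit whose fluorescence ratio, in both repeats, exceeds the weak agonist control mean by 3 SD; inactive = the rest.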

Short transient receptor potential channel 4 (Mus musculus), sequence (Q9QUQ5 whole entry, looked up): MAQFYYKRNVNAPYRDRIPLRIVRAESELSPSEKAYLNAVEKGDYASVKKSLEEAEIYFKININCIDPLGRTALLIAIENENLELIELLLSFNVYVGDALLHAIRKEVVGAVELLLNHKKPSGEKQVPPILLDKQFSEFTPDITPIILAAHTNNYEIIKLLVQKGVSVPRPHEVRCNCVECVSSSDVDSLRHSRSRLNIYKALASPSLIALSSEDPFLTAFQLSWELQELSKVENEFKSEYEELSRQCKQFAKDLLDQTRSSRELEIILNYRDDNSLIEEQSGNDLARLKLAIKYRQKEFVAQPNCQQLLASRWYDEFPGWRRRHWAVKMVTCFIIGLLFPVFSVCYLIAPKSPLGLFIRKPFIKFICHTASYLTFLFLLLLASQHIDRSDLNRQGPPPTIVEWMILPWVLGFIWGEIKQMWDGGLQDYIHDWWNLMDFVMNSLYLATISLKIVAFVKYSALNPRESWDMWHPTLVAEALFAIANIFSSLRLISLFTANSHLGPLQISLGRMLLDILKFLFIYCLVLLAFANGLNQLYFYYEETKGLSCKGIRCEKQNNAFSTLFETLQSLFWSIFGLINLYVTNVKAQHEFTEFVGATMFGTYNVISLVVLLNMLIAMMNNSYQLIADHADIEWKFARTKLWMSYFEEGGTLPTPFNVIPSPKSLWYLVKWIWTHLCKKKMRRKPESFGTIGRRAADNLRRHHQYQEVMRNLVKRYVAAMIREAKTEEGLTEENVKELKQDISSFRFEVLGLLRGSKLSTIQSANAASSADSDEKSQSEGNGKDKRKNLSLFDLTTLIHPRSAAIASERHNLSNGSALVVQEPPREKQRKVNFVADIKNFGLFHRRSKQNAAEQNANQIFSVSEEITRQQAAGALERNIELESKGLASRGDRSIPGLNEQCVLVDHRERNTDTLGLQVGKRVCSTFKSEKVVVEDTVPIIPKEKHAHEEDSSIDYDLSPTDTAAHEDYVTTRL
Short transient receptor potential channel 6 (Mus musculus), sequence (Q61143 whole entry, looked up): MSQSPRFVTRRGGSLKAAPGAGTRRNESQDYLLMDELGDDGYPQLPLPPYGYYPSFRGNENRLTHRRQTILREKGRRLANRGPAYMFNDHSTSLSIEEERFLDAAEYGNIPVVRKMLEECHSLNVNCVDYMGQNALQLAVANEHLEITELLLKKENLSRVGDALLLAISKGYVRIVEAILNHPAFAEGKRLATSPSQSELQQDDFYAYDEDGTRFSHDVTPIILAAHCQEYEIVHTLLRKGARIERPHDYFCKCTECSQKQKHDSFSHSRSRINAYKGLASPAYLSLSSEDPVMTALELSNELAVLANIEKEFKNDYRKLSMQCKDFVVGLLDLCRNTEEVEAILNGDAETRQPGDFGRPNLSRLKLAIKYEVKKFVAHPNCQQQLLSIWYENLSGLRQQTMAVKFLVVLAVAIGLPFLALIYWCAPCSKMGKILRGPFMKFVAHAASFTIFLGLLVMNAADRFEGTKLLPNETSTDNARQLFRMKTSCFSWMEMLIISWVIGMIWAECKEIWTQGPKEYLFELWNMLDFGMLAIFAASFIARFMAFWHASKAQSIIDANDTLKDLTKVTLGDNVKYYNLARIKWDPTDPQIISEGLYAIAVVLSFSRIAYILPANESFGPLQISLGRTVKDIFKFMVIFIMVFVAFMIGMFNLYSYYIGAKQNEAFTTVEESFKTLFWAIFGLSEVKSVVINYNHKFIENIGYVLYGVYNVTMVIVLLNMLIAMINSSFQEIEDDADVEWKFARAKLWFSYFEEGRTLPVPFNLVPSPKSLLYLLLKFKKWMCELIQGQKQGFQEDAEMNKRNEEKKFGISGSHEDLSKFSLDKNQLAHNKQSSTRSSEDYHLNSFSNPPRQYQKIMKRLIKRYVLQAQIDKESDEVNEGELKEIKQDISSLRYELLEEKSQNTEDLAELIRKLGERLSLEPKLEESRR

A word on the inhibition: it is the change of the read-out against control, counted positive when it falls. Take `NC(=NC1CCCCC1)c1ccc(Cl)cc1`: the result in assay [1], in [2], in assay [3], in assay [4], in assay [7] and in assay [8] was inactive. Besides, the compound was called inactive in assay [9], in assay [10], in assay [11], in assay [12], in [14] and in assay [15]. The outcome in [16] was inactive. Besides, the values for the inhibition in assay [5], in [6] and in assay [13] were 97% (active), 66% (active) and 22.8% (active), respectively.
As for `CN(C)C(CNC(=O)CCc1nc2ccccc2s1)c1ccccc1` (stereo unspecified), the result in assay [1], in assay [2], in assay [3], in assay [4], in assay [7] and in [8] was inactive. The result in assay [9], in assay [10], in assay [11], in assay [12], in assay [13] and in assay [14] was inactive. The result in [15] and in assay [16] was inactive. The inhibition is 96% (active) in [5] and 86% (active) in assay [6].
In the case of `Cc1ccc(Sc2ccc(CO)cc2[N+](=O)[O-])cc1`, the result in assay [1], in assay [2], in assay [3], in assay [4], in assay [6] and in assay [7] was inactive. Further, the outcome in assay [8], in [9], in [10], in assay [11], in [12] and in assay [14] was inactive. For the same compound, the result in assay [15] and in [16] was inactive. Moreover, the inhibition is 98% (active) in assay [5] and 7.78% (active) in assay [13].
On to `CCCNCc1cc(Br)ccc1OCC(=O)NCCc1ccccc1`, for which the outcome in assay [1], in assay [2], in [3], in assay [4], in assay [7] and in assay [8] was inactive. Besides, the call in assay [9], in [10], in assay [11], in assay [12], in [13] and in [14] was inactive. The result in [15] and in [16] was inactive. Besides, the inhibition in [5] is 99% (active); in assay [6] it was 52% (active).
Turning to `O=c1c2ccccc2[nH]c(=S)n1CCN1CCN(Cc2ccccc2)CC1`, the result in assay [1], in assay [2], in assay [3], in [4], in assay [7] and in assay [8] was inactive. In addition, the outcome in assay [9], in assay [10], in assay [11], in assay [12], in assay [13] and in [14] was inactive. Moreover, the result in assay [15] and in assay [16] was inactive. Besides, the inhibition in assay [5] is 75% (active); in assay [6], 44% (active).
As to `c1ccc(CNc2c3ccccc3nc3ccccc23)cc1`, the result in assay [1], in assay [2], in assay [3], in [4], in assay [7] and in [8] was inactive. In addition, the outcome in assay [10], in assay [11], in assay [12], in [14], in assay [15] and in assay [16] was inactive. The inhibition in assay [5] is 95% (active); in [6], 60% (active); in [9] it was 38% (active); in assay [13], 23.7% (active).
On to `OCCCNc1c2ccccc2nc2ccccc12`, for which the outcome in assay [1], in assay [2], in assay [3], in assay [4], in assay [6] and in assay [7] was inactive. Further, the outcome in [8], in assay [10], in [11], in assay [12], in assay [14] and in assay [15] was inactive. For the same compound, the outcome in assay [16] was inactive. Moreover, the inhibition in [5] is 92% (active); in [9] it was 39.5% (active); in [13] it was 41.8% (active).
`OCC1(CCc2ccccc2)CCN(Cc2ccc3nsnc3c2)CC1`: the outcome in assay [1], in assay [2], in assay [3], in assay [4], in assay [6] and in [7] was inactive. Besides, the outcome in assay [8], in [9], in assay [10], in assay [11], in assay [12] and in [13] was inactive. Also, the outcome in assay [14], in assay [15] and in assay [16] was inactive. In addition, the inhibition in assay [5] was 83% (active).
Regarding `CC(=O)OCCCN1C(=O)c2cccc3cc(Br)cc(c23)C1=O`, the outcome in assay [1], in assay [2], in assay [3], in [4], in assay [7] and in assay [8] was inactive. The call in assay [9], in assay [10], in assay [11], in [12], in assay [14] and in [15] was inactive. Further, in assay [16], the outcome was inactive. Further, the inhibition in [5] was 96% (active); in assay [6], 55% (active); in assay [13], 14.5% (active).
With `N#Cc1c(-c2cccs2)nc(SCc2ccc(Cl)cc2)[nH]c1=O`, the outcome in assay [1], in [2], in assay [3], in assay [7], in assay [8] and in [9] was inactive. Further, the outcome in assay [10], in [11], in assay [12], in assay [14], in [15] and in assay [16] was inactive. In [4], the potentiation is 15% (active). Also, the inhibition in [5] is 99% (active); in assay [6] it was 40% (active); in [13], 11.9% (active).
Consider `Cc1ccc(NC(=O)CSCC(=O)OCc2cc(=O)oc3cc(O)ccc23)c(C)c1`, for which the result in assay [1], in [2], in assay [3], in assay [4], in [6] and in assay [7] was inactive. Also, the outcome in assay [8], in assay [9], in assay [10], in [11], in assay [12] and in assay [13] was inactive. For the same compound, the result in assay [14], in assay [15] and in [16] was inactive. The inhibition in assay [5] is 80% (active).
As for `Cc1cc(C)c2c(=O)n(CC(=O)NCCCN3CCN(c4ccccc4F)CC3)sc2n1`, the outcome in assay [1], in [2], in [3], in assay [4], in assay [7] and in [8] was inactive. Moreover, the call in assay [9], in assay [10], in assay [11], in assay [12], in assay [13] and in [14] was inactive. In addition, the result in [15] and in assay [16] was inactive. In addition, the inhibition in assay [5] was 90% (active); in [6], 55% (active).
As for `CCC1CCCCN1CCN1C(=O)C2C(C(=O)Nc3ccc(OC)cc3)C3C=CC2(O3)C1C(=O)NC1CCCCC1` (stereo unspecified), the result in [1], in assay [2], in assay [3], in assay [4], in assay [7] and in [8] was inactive. The call in [9], in assay [10], in assay [11], in assay [12], in assay [13] and in assay [14] was inactive. In addition, the result in assay [15] and in [16] was inactive. The inhibition is 96% (active) in assay [5] and 90% (active) in [6].
`O=C(c1ccco1)N1CCN(C/C=C/c2ccccc2)CC1`: the result in [1], in assay [2], in [3], in assay [4], in assay [7] and in [8] was inactive. Also, the outcome in assay [9], in [10], in assay [11], in [12], in assay [13] and in [14] was inactive. The result in assay [15] and in [16] was inactive. The inhibition in assay [5] is 87% (active); in [6], 64% (active).
Regarding `COc1ccc(C(CNC(=O)c2oc3ccc(Cl)cc3c2C)N2CCCCC2)cc1` (stereo unspecified), the outcome in assay [1], in [2], in assay [3], in assay [4], in assay [6] and in [7] was inactive. The result in [8], in assay [9], in [10], in assay [11], in [12] and in assay [13] was inactive. For the same compound, the outcome in assay [14], in assay [15] and in assay [16] was inactive. Besides, the inhibition in assay [5] is 83% (active).
With `CCOc1ccccc1-n1c(SCC(=O)Nc2nccs2)nnc1-c1ccoc1C`, the outcome in assay [1], in assay [2], in assay [3], in assay [4], in assay [7] and in assay [8] was inactive. In addition, the compound was called inactive in assay [9], in [10], in assay [11], in assay [12], in assay [13] and in assay [14]. For the same compound, the outcome in assay [15] and in assay [16] was inactive. Also, the inhibition in [5] is 52% (active); in assay [6], 44% (active).
